Assay outcomes: PubChem BioAssay, National Center for Advancing Translational Sciences (NCATS)
Rows were chosen to be rich in hits. Some 6.2% of all compounds tested hit in one or more screens of this group.
ATXN2 expr inh: inhibitors of ATXN2 expression; 0.72% of 360,000 active; HEK-293 ATXN2-luciferase reporter, luminescence, 24 h; Potency, µM (titrated, usually from 57 µM), without a hit: at the highest dose activity change, negative = inhibition, usual class: inhibitors; note: % is set by controls: 0 for no effect and ±100 for the full control effect; nearly all actives have a fitted effect of over 55% in size
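qHTS (up to 57 uM final) was run with 24 h compound exposure of reporter cells at 37 °C. Each well was multiplexed: SteadyGlo luminescence measured ATXN2-luciferase expression after a fluorogenic Gly-Phe-AFC viability readout (25 uM final).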
KB-V1 MDR tox: KB-V1 MDR subline cytotoxicity; Potency, µM (top dose mostly 46.1 µM), actives largely listed as cytotoxic; KB-V1 MDR cells viability, CellTiter-Glo, 72 h; AID 1347076; 3.4% of 400,000 active; note: % is set by controls: 0 for no effect and ±100 for the full control effect; nearly all actives have a fitted effect of over 60% in size
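Compound-treated KB-V1 multidrug-resistant cells, 72 h, 37 degrees C; viability by CellTiter-Glo. Fitted qHTS curves give the values.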
KB-3-1 tox: kills parental KB-3-1 adenocarcinoma cells | KB-3-1 viability, CellTiter-Glo ATP luminescence, 72 h | Potency, µM (series often up to 46.1 µM), most hits filed as cytotoxic | 1.4% of 400,000 active | AID 1347075; note: % is set by controls: 0 for no effect and ±100 for the full control effect; nearly all actives have a fitted effect of over 60% in size
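Cytotoxicity in the drug-sensitive parental line KB-3-1 was scored as loss of CellTiter-Glo luminescence following 72 h incubation with compound. Values come from curve fitting of normalized concentration-response data.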
HT1080 IDH1KD tx: toxicity to HT-1080 IDH1 knockdown cells (counter line) | HT-1080 IDH1 knockdown viability, ATP luminescence, 48 h | Potency, µM (doses to about 46.1 µM), for the others: top-dose activity, negative = toxicity, usual class: cytotoxic | 2% of 360,000 active;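 note: 0% = DMSO wells and -100% = cell-free medium wells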
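Using the IDH1-knockdown HT-1080 line run in the same batch and compound series as the NT line, viability after 48 h at 37 °C was determined by CellTiter-Glo luminescence and expressed as % activity.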
HT1080-NT tox: kills 2HG-producing HT-1080-NT fibrosarcoma cells. Potency, µM (top dose mostly 46.1 µM), without a hit: top-dose activity, negative = less viability, actives largely listed as cytotoxic. AID 686970. HT-1080-NT fibrosarcoma viability, CellTiter-Glo ATP luminescence, 48 h. 1.6% of 360,000 active;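 note: NT is the 2HG producing partner of a matched IDH1 knockdown line; 0% = DMSO-treated cells and -100% = media-only wells without cells; nearly all actives have a fitted effect of over 55% in size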
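Fibrosarcoma NT cells, 750 per well in 5% FBS RPMI, were exposed to compound for 48 hours. Viability: CellTiter-Glo luminescence.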
ATXN viability: reduces viability in counter-screen for ATXN expression inhibitors; Potency, µM (highest dose often 56.7 µM), usual class: cytotoxic; 0.49% of 400,000 active; S2 cells (HEK-293 line with an ATXN2-luciferase reporter) viability, CellTiter-Fluor protease fluorescence, 24 h; note: nearly all actives have a fitted effect of over 40% in size
* hit, by the source's call; i = inactive; ? = inconclusive; nt = no result shown; ! = repeats disagree. Calls come from the whole dose curve; as a rule, active = well fitted curve in the direction sought with a large enough effect; inconclusive = small, poorly fitted or top-dose-only effect, or another doubt; inactive = no such curve, though single readings can be large; an effect the other way counts as inactive or inconclusive. Potency is the fitted concentration of half-maximal effect.

SMILES	ATXN2 expr inh	KB-V1 MDR tox	KB-3-1 tox	HT1080 IDH1KD tx	HT1080-NT tox	ATXN viability
CCOC(=O)C(=O)Nc1ccc(S(=O)(=O)Nc2nccs2)cc1	-2%	?	i	9%	0%	i
c1ccc(-c2nnc(NC3=NCCC3)o2)cc1	?	i	i	-7%	0%	i
CCN1c2ccccc2N(C)C1(C)c1ccccc1 (stereo not given)	18µM*	i	?	?	?	i
CSc1ccc(CCNC(=O)c2ccc(-c3nc(COc4ccccc4)c(C)o3)cc2)cc1	-7%	i	i	nt	nt	i
COc1ccc(Nc2ncnc3c2cnn3-c2ccc(C)cc2C)cc1	0%	i	i	nt	nt	i
Cc1cc(NC(=O)CSc2nc(-c3ccco3)cc(C(F)(F)F)n2)n(-c2ccccc2)n1	?	4.1µM*	5.8µM*	?	?	i
O=C(C1CCCN(S(=O)(=O)c2cccc3nsnc23)C1)N1CCN(c2ccccc2Cl)CC1 (stereo not given)	-21%	i	?	nt	nt	i
CCOc1ccc2[nH]c3c(NCCc4ccc(OC)c(OC)c4)ncnc3c2c1	18µM*	i	i	?	?	?
CCOc1cccc(-c2nnc3sc(-c4cc(OC)c(OC)c(OC)c4)nn23)c1	-26%	8.2µM*	?	-2%	-2%	?
CCC(C)NC(=O)CSc1nc2c(sc3ccccc32)c(=O)n1Cc1ccccc1Cl (stereo not given)	5%	i	i	nt	nt	?
COc1ccccc1N(CC(=O)NC(C)(C)C)C(=O)Cn1nnc(-c2ccc(C)o2)n1	-7%	2.3µM*	i	10%	9%	i
COc1cc(-c2nc3ccc(C)cn3c2Nc2ccc(Cl)cc2)ccc1O	?	i	i	nt	nt	16µM*
Cc1ccc(NC(=O)C(C)Sc2nnc3ccccn23)cc1 (stereo not given)	nt	i	i	4%	2%	i
CCOc1ccc(-c2[nH]ncc2-c2ccc(OC)c(OC)c2)c(O)c1	-20%	3.7µM*	?	2.2µM*	6.3µM*	?
COc1cc(C2c3cc4c(cc3C(O)C3COCC23)OCO4)cc(OC)c1OC (stereo not given)	-9%	?	5.2µM*	?	26µM*	i
COc1cc2c(cc1OC)C(C)N(C(=O)CCNC(=O)c1ccccc1)CC2 (stereo not given)	4%	i	i	11%	-2%	i
COc1ccc(C(=O)Nc2ccc(C)cn2)c(OC)c1	3.2µM*	16µM*	?	-8%	?	i
COCCn1c(-c2ccccc2)c(C)n2c3c(=O)n(C)c(=O)n(C)c3nc12	-11%	?	i	nt	nt	i
CC(C)OC(=O)C(=O)NNc1ccccc1	?	i	?	9.2µM*	7.3µM*	i
CCOc1ccc(-c2nc(N)ncc2Oc2ccccc2Br)c(O)c1	-7%	i	i	23µM*	?	i
CC(=O)Nc1ccc(S(=O)(=O)NCCC(=O)Nc2cccc(Cl)c2)cc1	-19%	i	i	4%	10%	i
CC(C)OC(=O)c1ccccc1C(=O)c1ccc(N)c([N+](=O)[O-])c1	-16%	?	i	-1%	-12%	?
Cc1ccccc1Nc1scc(-c2ccc(Cl)cc2)[n+]1-c1ccccc1C	-6%	i	9.2µM*	-4%	-4%	i
Cc1c(C(=O)NC(C)(C)C)sc2ncnc(NCCN(C)C)c12	nt	nt	nt	nt	nt	i
CCc1cc2ccc(C)cc2nc1SCC(=O)N1CCN(C(=O)c2ccco2)CC1	-10%	5.2µM*	i	-2%	-2%	i
CCOc1ccc(-c2cc(C(=O)Nc3ccc4c(c3)OCCO4)c3ccccc3n2)cc1	6%	?	18µM*	?	?	i
